Bioassay records from PubChem.
Most compounds without a hit are left out; they make up all but 3% or so of the library.
S16 F2sN tox – Cell viability qHTS assay in S16 Pmp22-F2sN cells. hit rate 0.48% among 43,000. AID 1508642, 2021. S16 Pmp22-F2sN Schwann cells viability, CellTiter-Glo, 24 h. Potency, µM (titrated, usually from 57.5 µM), usual class: cytotoxic; further: nearly all actives have a fitted effect of over 65% in size
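CellTiter-Glo counter-screen, qHTS, 1536-well. Cells: S16(c9) Pmp22-F2sN, 500-1,000/well in DMEM + 10% FBS. Cpd 23 nL pin transfer, 24 h, 37C/5% CO2. Read: luminescence, CCD imager.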
PMP22 txn prim – Cell-based coincidence reporter assay to measure PMP22 gene transcription in S16 Pmp22-F2sN cells - Primary screen; Potency, µM (top dose mostly 57.5 µM), hits mostly inhibitors; hit rate 2% among 43,000; AID 1508649, 2021; S16 Pmp22-F2sN Schwann cells (luciferase reporters placed in the Pmp22 gene), FLuc/NLuc coincidence luminescence, 24 h; active means clear falling dose curves in both reporters; inconclusive means both reporters move, but less clearly or upward; inactive means either reporter flat; the % is the NLuc reporter signal
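qHTS, 1536-well. Cells seeded, compounds added by pin tool, 24 h 37C. Nano-Glo reagent 1 (lysis/FLuc), 10 min RT, read; Stop&Glo, 10 min RT, read NLuc.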
OvCa metastasis – Primary qHTS assay for Inhibitors of ovarian cancer metastasis using an organotypic tumor microenvironment (TME) model; SKOV3ip1-GFP adhesion/invasion on 3D omental model, fluorescence; Potency, µM (top dose mostly 45.8 µM), actives largely listed as inhibitors; hit rate 0.1% among 46,000; AID 1963576, 2024; further: nearly all actives have a fitted effect of over 65% in size
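qHTS, 4-pt dose (0.36-46 umol/L); SKOV3ip1-GFP, 1,200 cells/well, no FBS; primary omental fibroblast/mesothelial co-culture 48 h pre-grown; 2 h RT + 16 h 37 C; PBS wash, 4% PFA; GFP count 488/509 nm.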
mTORC1 inh – Acumen qHTS Assay for Inhibitors of the mTORC1 Signaling Pathway in MEF (Tsc2-/-, p53-/-) Cells: Sytravon; Tsc2-/- p53-/- MEF, phospho-rpS6 immunofluorescence/PI, 24 h; Potency, µM (titrated, usually from 38.3 µM), most hits filed as inhibitors; hit rate 0.78% among 44,000; AID 493208, 2011; further: nearly all actives have a fitted effect of over 50% in size
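Read-out: phospho-S6 Alexa-488 intensity over PI intensity per well, scored as % active cells using thresholds from rapamycin (7.5 nM) and DMSO controls. Tsc2-/-, p53-/- MEFs exposed to compound for 24 h; PI cell count recorded as viability.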
p53null 39C tox – qHTS Screen for Compounds that Selectively Target Cancer Cells with p53 Mutations: Cytotoxicity of p53 Null Cells at the Nonpermissive Temperature. H1299 p53-null (neo) cells, 39C, ATPlite viability, 24 h. Potency, µM (highest dose often 46.1 µM), usual class: cytotoxic. hit rate 0.97% among 55,000. AID 904, 2007; further: nearly all actives have a fitted effect of over 50% in size
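Following overnight plating at 37C (600 cells/well), H1299-neo or H1299-p53A138V cells are dosed up to 46 uM. Incubation lasts 24 hr at 39C before ATP detection.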
p53null 32C tox – qHTS Screen for Compounds that Selectively Target Cancer Cells with p53 Mutations: Cytotoxicity of p53 Null Cells at the Permissive Temperature | H1299-neo p53 null cells, ATP luminescence, 24 h, 32C | Potency, µM (doses to about 46.1 µM), most hits filed as cytotoxic | hit rate 0.62% among 55,000 | AID 903, 2007; further: nearly all actives have a fitted effect of over 55% in size
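Overnight 37C seeding (600 cells/well) of H1299-neo preceded a 24 hr, 32C exposure to compounds up to 46 uM. ATP levels, read by luminescence after 20 min at RT, indicated surviving cells.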
NLuc sat counter – Biochemical NLuc saturation counterscreen for small molecule modulators of PMP22 gene expression - Nano-Glo assay. shares compounds with PMP22 txn prim. Secreted NLuc enzyme (filtered S16 cell medium), Nano-Glo luminescence. Potency, µM (series often up to 57.5 µM), most hits filed as inhibitors. hit rate 4% among 690
NLuc Km counter – Biochemical coelenterazine-based NLuc counterscreen for small molecule modulators of PMP22 gene expression - Km assay | shares compounds with PMP22 txn prim | secreted NLuc enzyme, coelenterazine luminescence, Km conditions | Potency, µM (titrated, usually from 57.5 µM), actives largely listed as inhibitors | hit rate 5% among 690
FLuc ctr PMP22 – Biochemical FLuc counterscreen for small molecule modulators of PMP22 gene expression; purified P. pyralis FLuc, luminescence, 10 min; Potency, µM (series often up to 57.5 µM), most hits filed as inhibitors; 690 tested, under 10 active; shares compounds with PMP22 txn prim
Target sequence (P08659 whole entry, looked up): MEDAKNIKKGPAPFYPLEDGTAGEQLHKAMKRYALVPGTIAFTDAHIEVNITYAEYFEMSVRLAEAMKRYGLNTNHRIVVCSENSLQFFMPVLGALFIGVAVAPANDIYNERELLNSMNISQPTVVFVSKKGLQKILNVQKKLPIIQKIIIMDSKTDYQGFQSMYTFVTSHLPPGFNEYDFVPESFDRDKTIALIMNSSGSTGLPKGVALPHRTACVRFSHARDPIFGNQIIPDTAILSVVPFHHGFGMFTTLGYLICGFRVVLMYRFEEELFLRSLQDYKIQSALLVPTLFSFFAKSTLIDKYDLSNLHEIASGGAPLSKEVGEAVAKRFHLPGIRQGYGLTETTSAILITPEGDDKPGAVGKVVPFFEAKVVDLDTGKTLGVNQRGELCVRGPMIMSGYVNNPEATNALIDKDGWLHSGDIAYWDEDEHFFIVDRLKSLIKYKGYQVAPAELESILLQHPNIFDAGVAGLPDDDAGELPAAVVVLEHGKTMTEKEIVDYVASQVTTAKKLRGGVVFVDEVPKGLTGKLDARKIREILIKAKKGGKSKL
S16 viab conf – Cell viability qHTS assay in S16 Pmp22-F2sN cells - Confirmatory screen; shares compounds with PMP22 txn prim; Potency, µM (doses to about 57.5 µM), actives largely listed as cytotoxic; hit rate 7% among 690; S16 Schwann cells viability, CellTiter-Glo ATP luminescence, 24 h
PMP22 txn cnf – Cell-based coincidence reporter assay to measure PMP22 gene transcription in S16 Pmp22-F2sN cells - Confirmatory screen; S16 Schwann cells Pmp22-F2sN, dual luciferase, 24 h; Potency, µM (titrated, usually from 57.5 µM), usual class: inhibitors; hit rate 22% among 690; shares compounds with PMP22 txn prim; active means clear falling dose curves in both reporters; inconclusive means both reporters move, but less clearly or upward; inactive means either reporter flat; the % is the FLuc reporter signal
A number is an active result; . = inactive; ? = inconclusive; / = not tested or not shown. Unless noted, the call rests on the fitted dose curve; in most records, active means well fitted curve in the direction sought with a large enough effect; inconclusive means small, poorly fitted or top-dose-only effect, or another doubt; inactive means no such curve, though single readings can be large; an effect the other way counts as inactive or inconclusive.

SMILES	S16 F2sN tox	PMP22 txn prim	OvCa metastasis	mTORC1 inh	p53null 39C tox	p53null 32C tox	NLuc sat counter	NLuc Km counter	FLuc ctr PMP22	S16 viab conf	PMP22 txn cnf
O=C(O)c1ccc(-c2cc3cccnc3c(-c3ccc4nonc4c3)n2)cc1	/	/	.	/	/	/	/	/	/	/	/
Cc1ccc(S(=O)(=O)Nc2ccc(-c3cn4ccc(C)cc4n3)cc2)cc1	/	/	/	/	.	/	/	/	/	/	/
COCCCn1c(=N)c(C(=O)NCc2ccco2)cc2c(=O)n3cccc(C)c3nc21	.	14µM	.	.	.	.	.	.	.	?	?
CCOC(=O)c1c(C)[nH]c(CCC(=O)NCCCN2CCN(c3cc(Cl)ccc3C)CC2)c1C	?	15µM	?	?	.	.	.	.	.	?	?
COc1cc(Cl)c(C)cc1NC(=O)c1cc2c(s1)-c1c(C)cccc1OC2	.	?	.	.	.	.	/	/	/	/	/
CN(C)CCN(Cc1ccco1)C(=O)c1cc2c(s1)-c1ccccc1OC2	?	17µM	?	5.2µM	?	.	.	.	.	?	?
COC[C@@H](c1ccc(C(F)(F)F)cc1)N1CCN(C2(C)CCN(C(=O)c3c(C)ncnc3C)CC2)C[C@H]1C	/	/	.	/	/	/	/	/	/	/	/
COc1cc(=C2C=c3ccccc3=N2)[nH]c1=Cc1[nH]c(C)cc1C	/	/	.	/	/	/	/	/	/	/	/
CS(=O)(=O)c1ccc(Sc2nc3ccccc3s2)c([N+](=O)[O-])c1	/	/	/	/	/	13µM	/	/	/	/	/
COc1ccc(NC(=O)c2cc3c(s2)-c2c(C)cccc2OC3)cc1Cl	28.2µM	15.8µM	.	.	.	.	.	.	.	?	?
N#Cc1ccc(COC[C@H]2O[C@@H](n3c(NCc4ccc(Cl)c(Cl)c4)nc4c(N)ncnc43)[C@@H](O)[C@@H]2O)cc1	/	/	.	/	/	/	/	/	/	/	/
N#Cc1c(C(F)(F)F)cc(-c2cccs2)nc1SCC(=O)Nc1cccc(Cl)c1	.	.	.	.	.	.	/	/	/	/	/
